RmlCD inh 1536: M. tuberculosis RmlC/RmlD inhibition; P9WH09+P9WH11; RmlC+RmlD coupled enzyme assay, percent inhibition; primary screen in compound mixtures; inhibition, % at 3.6 µM; actives 0.03% (n = 160,000); in the data active means inhibition mostly above about 34%, no sharp cut-off; inconclusive means no clear call, values can overlap the other calls; inactive means mostly below about 22%
RecA splice inh: inhibitors of M. tuberculosis RecA intein splicing; AID 2221; cell-free RecA intein splicing, fluorescence; actives 0.75% (n = 290,000); P9WHJ3; inhibition, % (no concentration beside the values); in the data active means inhibition above about 30%; inconclusive means no clear call, values can overlap the other calls;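 further: 0% = vehicle wells and 100% = reference inhibitor control wells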
Target sequence (P9WHJ3 whole entry, looked up, canonical isoform): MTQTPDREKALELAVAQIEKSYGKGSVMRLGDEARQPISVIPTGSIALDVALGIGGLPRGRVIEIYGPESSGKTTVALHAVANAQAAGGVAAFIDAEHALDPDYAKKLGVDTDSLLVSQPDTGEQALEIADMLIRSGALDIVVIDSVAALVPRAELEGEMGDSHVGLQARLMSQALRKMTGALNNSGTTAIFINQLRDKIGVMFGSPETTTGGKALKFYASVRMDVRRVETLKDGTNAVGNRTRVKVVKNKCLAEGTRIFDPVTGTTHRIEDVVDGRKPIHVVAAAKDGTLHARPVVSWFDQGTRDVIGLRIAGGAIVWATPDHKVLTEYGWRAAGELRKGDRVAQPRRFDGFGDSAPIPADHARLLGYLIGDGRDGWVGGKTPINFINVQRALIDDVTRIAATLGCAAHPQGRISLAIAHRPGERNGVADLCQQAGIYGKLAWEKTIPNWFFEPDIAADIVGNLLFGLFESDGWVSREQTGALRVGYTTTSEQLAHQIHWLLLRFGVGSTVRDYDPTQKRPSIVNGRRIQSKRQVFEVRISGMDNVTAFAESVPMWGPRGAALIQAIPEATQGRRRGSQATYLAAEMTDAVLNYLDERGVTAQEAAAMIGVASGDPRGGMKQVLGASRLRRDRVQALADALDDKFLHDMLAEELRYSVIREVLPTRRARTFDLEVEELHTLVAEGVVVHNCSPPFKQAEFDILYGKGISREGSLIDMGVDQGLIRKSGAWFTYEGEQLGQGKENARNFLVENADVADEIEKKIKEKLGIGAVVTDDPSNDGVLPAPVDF
An asterisk follows results filed as active; i = inactive; ? = inconclusive; · = not tested or not shown. Shown are actives, neighbours in structure and some others; about 0.77% of the full set was active somewhere.

SMILES	RmlCD inh 1536	RecA splice inh
Cc1[nH]n(C(C)(C)C)c(=O)c1Sc1ccccc1	-2.5	50.1*
O=C(CSc1nnc(-c2ccccc2Cl)o1)Oc1ccc(Br)cc1	·	61.1*
N/C(=N\OC(=O)COc1ccccc1)c1ccccn1	·	-0.2
Cc1cc(C(=O)Cn2nc(C(=O)O)c3ccccc3c2=O)c(C)n1C1CC1	1.1	3.0
O=C(/C=C/c1cccc([N+](=O)[O-])c1)N1CCN(Cc2ccc3c(c2)OCO3)CC1	·	-2.5
CC(=O)c1cnc(Nc2cccc(C)c2)s1	6.5	-3.0
CN(Cc1ccc(Cl)s1)C(=O)CCl	-7.0	43.0*
O=C(O)COc1ccccc1C(Nc1ccccn1)c1cc(Cl)c2cccnc2c1O (stereo not given)	-5.4	17.7
CCOC(=O)C1CCN(C(=O)c2ccco2)CC1	7.8	·
COc1cccc(NC2=C(Cl)C(=O)OC2OC(=O)c2ccco2)c1 (stereo not given)	-12.1	35.4*
Cc1noc(C)c1CSCC(=O)Oc1ccc(N(C)S(=O)(=O)c2ccccc2)cc1	·	38.1*
CCCC(=O)Nc1c(C(=O)OCC)oc2ccccc12	·	-1.7
N#CCSc1ncnc2ccccc12	-7.2	6.2
N=c1n(Cc2ccc(Cl)cc2)c2ccccc2n1CC(O)COc1ccccc1 (stereo not given)	5.6	13.5
COc1ccc(C(=O)CSc2nnc(NC(=O)C3CC(=O)N(c4ccccc4)C3)s2)cc1 (stereo not given)	-1.5	-0.6
CC(=O)c1c(C)oc2c1cc(O)c1ccccc12	-8.2	0.0
Cc1ccc(NC(=O)COC(=O)c2cc(Cl)cc(Cl)c2)c(Br)c1	·	-3.2
CSc1nc(O)c(Nc2cccc(Cl)c2)c(=O)[nH]1	-8.5	76.1*
Cc1nc2c(-c3ccc(F)cc3)c(C)[nH]n2c(=O)c1Cl	·	42.7*
O=[N+]([O-])c1c(Nc2cccc(O)c2)cc(Cl)c2nonc12	·	-4.7
COc1ccccc1/C=N/Nc1cc(N(C)C)nc(N(C)C)n1	29.5	44.3*
CCCn1c(=N)c(C(=O)NCC2CCCO2)cc2c(=O)n3cccc(C)c3nc21 (stereo not given)	108.9*	i
COc1ccc(C(=O)NNC(=O)CSc2nnnn2C)cc1	-2.8	-2.6
CN1C(=O)C(Cc2ccc3c(c2)OCO3)C(=O)N(C)C1=O	·	30.5*
CCOC(=O)c1c(-c2ccccc2Cl)csc1NC(=O)CSc1nc(C)cc(=O)[nH]1	6.0	24.0
SMILES	RmlCD inh 1536	RecA splice inh
O=C(O)CCC(=O)N1CCCC1	-8.9	-3.1
O=C(c1ccco1)N1CCN(CCOc2ccc(F)cc2)CC1	·	-1.8
CCOC(=O)c1nnc(-c2cccs2)nc1Oc1ccc(Cl)cc1	6.7	38.2*
CCCN1C2CCCC1CC(NC(=O)c1ccccc1Br)C2 (stereo not given)	·	-1.4
Cc1ccc(SCCN2CCC(O)CCC2=O)cc1 (stereo not given)	·	-0.3
CCOCCOC(NC(=O)c1ccccc1)(C(F)(F)F)C(F)(F)F	·	-3.2
CC(=O)Nc1sc(N/N=C/c2ccc(C)cc2)nc1-c1ccc(C)cc1	-5.8	-1.3
CN1CCN(CC(=O)N2N=C(c3cccs3)CC2c2ccco2)CC1 (stereo not given)	7.0	1.5
CCOC(=O)C(=O)C1=C(N2CCOCC2)/C(=C\c2ccc(F)cc2)CC1	5.3	5.2
Nc1c(Sc2ccccc2)c(=O)[nH]c(=O)n1Cc1ccccc1	·	1.0
CC1(C)N=C(SCC(=O)Nc2ccc(Cl)cc2Cl)C(c2ccccc2)=N1	9.5	32.1*
O=[N+]([O-])c1ccc2nc(C(O)C(O)c3nc4ccc([N+](=O)[O-])cc4[nH]3)[nH]c2c1 (stereo not given)	·	-2.7
O=C(Nc1ncc([N+](=O)[O-])s1)c1ccc2c(c1)OCO2	·	30.5*
Cc1cccn2c(=O)c(C=Nc3ccccc3)c(NCCO)nc12	54.5*	-12.2
COc1ccc(C(=O)Cn2c(Br)nc3c2c(=O)n(C)c(=O)n3C)cc1OC	-4.0	2.3
NC(=O)[C@@H]1CC2(CC(c3cccc(NC(=O)CC(c4ccccc4)c4ccccc4)c3)=NO2)CN1C(=O)[C@@H]1CCC(=O)N1 (stereo not given in full)	4.0	1.4
N#C/C(=C\c1cccc(NC(=O)c2ccccc2Cl)c1)C(=O)NCCc1ccccc1	-8.5	35.9*
O=S(=O)(Nc1ncccn1)c1ccc(F)cc1	·	1.0
C[N+]1(C)CCC(OC(=O)C(c2ccccc2)c2ccccc2)CC1	·	1.8
NC(CO)(CO)COCc1ccccc1	-9.3	0.9
Cc1ccc(-c2cc(-c3ccccc3)nc(Cl)n2)cc1	5.4	1.7
O=C(CSc1nncn1-c1cccnc1)Nc1ccccc1C(F)(F)F	·	-1.1
Cc1ccc(-n2ncc(Br)c(Br)c2=O)cc1	-7.0	66.7*
N#Cc1ncc(-c2ccc3c(c2)OCCOCCOCCOCCOCCO3)nc1C#N	-0.5	44.1*
CCC(=O)Nc1ccc(C(=O)Cn2ncc(Cl)c(Cl)c2=O)cc1	·	8.3
SMILES	RmlCD inh 1536	RecA splice inh
Nn1cnnc1N/N=C/c1ccc(F)cc1	·	-0.3
CC(C)CC(=O)/C(=C/c1ccc(N(C)C)cc1)n1cncn1	·	-0.9
Nc1ccc(Oc2ncccn2)cc1	·	51.3*
CCC(=O)N(C)/C=C1\Sc2ccccc2C1=O	28.9	-2.1
CC1CN(c2ccnc3cc(Cl)ccc23)CC(C)O1 (stereo not given)	·	-0.8
Cc1ccc(-c2ccc(/C=N\n3cnnc3)o2)c(Br)c1	·	-1.6
COc1ccc(C(=O)Nc2cccc(OC(=O)c3ccco3)c2)cc1	·	19.8
CC(C)(C)c1[nH]nc2c1C(c1ccsc1)C(C#N)=C(N)O2 (stereo not given)	-8.5	26.5
O=C1CCCCCN1Cc1nnc(SCc2nc3ccccc3s2)n1-c1ccccn1	·	2.9
O=C(NC(NC(=S)Nc1ccc(Cl)cc1Cl)C(Cl)(Cl)Cl)c1cccc([N+](=O)[O-])c1 (stereo not given)	-3.7	37.2*
COc1ccccc1NC1=C(Cl)C(=O)OC1OC(=O)c1ccco1 (stereo not given)	-6.8	40.8*
O=[N+]([O-])c1ccc2[nH]c(O)c(N=Nc3ccc(F)cc3)c2c1	·	0.3
CCOC(=O)C1=C(c2ccccc2)Nc2ncnn2C1c1ccc(C(=O)O)cc1 (stereo not given)	-6.3	0.5
O=C1CCCc2nc(NCc3ccco3)ncc21	·	-3.0
O=C(O)Cc1c[nH]c2ccccc12	·	-4.2
COc1ccc(/C(N)=N/OC(=O)c2cccc([N+](=O)[O-])c2C)cc1OC	·	-3.9
CN(Cc1ccc(Cl)cc1)C(=O)CCl	·	62.9*
Cc1ccc2nc(NC(=O)c3cc(-c4ccco4)nc4ccccc34)sc2c1	5.2	-2.0
CC(=O)C1=C(C)OC(N)=C(C#N)C1c1cccnc1 (stereo not given)	-1.1	-10.1
COc1ccc(COC(=O)N/N=C(\C)CC(=O)Nc2ccc(Cl)cn2)cc1	70.1	45.3*
O=C(c1ccco1)c1coc2c1cc(O)c1ccccc12	·	45.2*
COc1cc(NC(=O)CSc2c3c(nc4ccccc24)CCC3)cc(OC)c1OC	0.3	5.7

Source: PubChem
